# COUP-TFII inh: inhibitors of human COUP-TFII (NR2F2); 370,000 compounds, 0.7% hits; P24468; inhibition, % at 8.6 µM; HEK293T NGFI-A luciferase reporter, luminescence; AID 686940;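 active = inhibition above a per-plate cutoff, mean inhibition of test wells between control levels plus 3 SD, cut at about 38% in these data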;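 note: cells cotransfected with COUP-TFII expression vector driving the NGFI-A reporter; 0% = median of COUP-TF2 test wells and 100% = reporter-only cells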
# GAA850 FXN act: frataxin GAA850 promoter activation; activation, % at 6 µM; 360,000 compounds, 0.56% hits; HEK293 lucGAA850 FXN promoter luciferase reporter, 24 h; percent of 10 µM SAHA response;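 active = activation above the average of all compounds screened plus 3 SD, cutoff fixed separately per campaign, cut at about 7.5% in these data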;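 note: 0% = DMSO wells and 100% = 10 µM SAHA wells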
# SMARCA2 activ: SMARCA2 function activation, primary screen; MG213 cells, MMTV-luciferase reporter, dexamethasone, overnight; activation, % at 9.1 µM; 370,000 compounds, 1% hits; in the data active = activation above about 7.8%;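 note: 0% = vehicle wells and 100% = reference activator wells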
# Gli-Sufu antag: blocks Gli-Sufu signaling in a luciferase reporter | Sufu-KO-LIGHT fibroblasts, Gli luciferase reporter luminescence | inhibition, % at 5 µM | 340,000 compounds, 0.74% hits | AID 588413;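 active = inhibition above about 55%, limit read from the data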;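 note: 0% = DMSO-treated cells and 100% = wells with medium but no cells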
# H9c2 protect: myocardial damage modulation in H9c2 cells. H9c2 cardiomyocytes, H2O2 injury protection, ATPLite, 2 h. protection from H2O2 cell death, % at 20 µM. 360,000 compounds, 0.63% hits;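 active = compounds giving at least 50% protection of heart cells from peroxide-induced death in the single-dose screen, raw or plate-pattern-corrected value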;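 note: 0% = DMSO wells with peroxide and 100% = DMSO wells without peroxide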
# GalR3 antag: antagonists of human GalR3; HEK293 GalR3-CNG cAMP membrane potential fluorescence; galR3 body fused to GalR1 C-terminus; 360,000 compounds, 0.44% hits; inhibition, % at 3 µM; AID 651719; O60755;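 active = inhibition above the screen-wide average plus 3 SD, cut at about 13% in these data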;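 note: forskolin and galanin both at EC90 stimulate the cells; cAMP rise reported by CNG channel membrane potential dye signal; 0% = forskolin plus galanin with DMSO and 100% = forskolin alone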
# Target sequence (O60755 1-299 limits assumed): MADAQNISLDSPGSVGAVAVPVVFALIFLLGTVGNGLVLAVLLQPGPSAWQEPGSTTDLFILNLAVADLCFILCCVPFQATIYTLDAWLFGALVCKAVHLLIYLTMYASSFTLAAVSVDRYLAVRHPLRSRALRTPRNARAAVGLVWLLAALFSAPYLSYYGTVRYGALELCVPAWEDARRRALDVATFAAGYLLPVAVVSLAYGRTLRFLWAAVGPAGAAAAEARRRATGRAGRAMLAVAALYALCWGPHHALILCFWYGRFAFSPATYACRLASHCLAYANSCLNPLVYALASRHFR
# Gli antag conf: confirmation of Gli-SUFU pathway antagonists; inhibition, % at 5 µM; Sufu-KO-LIGHT cells, Gli luciferase reporter, luminescence; 2,500 compounds, 40% hits; shares compounds with Gli-Sufu antag;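 active = mean inhibition at 5 µM reaching about 45%, limit read from the data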;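 note: plate controls were DMSO-treated cells for no effect and wells lacking cells for full effect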
# SufuKO cytotox: cytotoxicity counter-screen for Gli-SUFU antagonists | shares compounds with Gli-Sufu antag | Sufu-KO-LIGHT cells cytotoxicity, ATP luminescence | cytotoxicity, % at 5 µM | 2,500 compounds, 32% hits;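 active = mean cytotoxicity at 5 µM above about 25%, limit read from the data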;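 note: cells exposed to compound overnight for roughly 16 to 18 hours; plate controls were DMSO wells with cells for no effect and medium without cells for full effect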
# Wnt3a cs: Wnt3a reporter inhibition counter-screen | shares compounds with Gli-Sufu antag | Wnt-LIGHT cells, Wnt3a-driven luciferase reporter, luminescence | inhibition, % at 6.25 µM | 2,500 compounds, 20% hits | AID 651995;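 active = mean inhibition above about 25%, limit read from the data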
# Numbers without * were called inactive; . = not tested or not shown. Compounds with a hit are over-represented: about 3.4% of the library has one in this group of screens.
SMILES,COUP-TFII inh,GAA850 FXN act,SMARCA2 activ,Gli-Sufu antag,H9c2 protect,GalR3 antag,Gli antag conf,SufuKO cytotox,Wnt3a cs
O=C(Nc1ccc(S(=O)(=O)N2CCCC2)cc1)c1cccs1,0,-1,-2,1,6,-6,.,.,.
FC(F)(F)c1cnc(Sc2nnc(-c3cccs3)n2CC2CCCO2)c(Cl)c1 (centres undefined),11,0,2,51,-2,0,11,24,-28
CN(C)C(=O)C1C2NC(=S)N(c3ccc(Cl)cc3)C1(C)Oc1ccc(Cl)cc12 (centres undefined),-9,2,-2,-10,41,-10,.,.,.
COc1cc(-c2cnc3c(NC=O)cc(-c4ccc(C)cc4)cn23)cc(OC)c1OC,-86,0,1,.,11,9,.,.,.
Cn1c(N2CCCC2)nc2c1c(=O)n(Cc1ccc(F)cc1)c(=O)n2C,8,0,0,53,-3,-2,12,2,-20
COC(=O)c1nnn(CC(=O)Nc2cccc(Cl)c2C)c1C(=O)OC,-17,1,-3,99*,2,1,18,-2,2
O=C(Nc1ccc(C(=O)NC2CCCCC2)cc1)c1cccnc1,2,0,-1,55*,-5,-6,31,3,-7
COc1cc(-c2cnc3c(NC=O)cc(-c4ccccc4)cn23)cc(OC)c1OC,-69,-1,-2,.,31,-2,.,.,.
C=C(C)CSc1nc2sc3c(c2c(=O)n1C1CCCCC1)CCN(C)C3,-6,2,-5,58*,-12,-2,47*,25*,-7
O=C(c1c(F)cccc1F)N1CCCc2ccccc21,4,1,-1,28,5,-13,.,.,.
CCCCC(=O)Nc1nc(C)c(-c2csc(Nc3cc(OC)ccc3OC)n2)s1,-21,-4,0,95*,5,-5,33,25,17
O=C(c1ccccc1Cl)N1CCC(N2CCC(C(=O)N3CCCC3)CC2)CC1,-4,2,0,92*,0,-7,9,13,-21
CC1CCN(c2c(NCc3ccc(C(=O)N4c5ccccc5CC4C)cc3)c(=O)c2=O)CC1 (centres undefined),0,0,-2,57*,0,1,57*,0,-35
COC(=O)C1CN(Cc2cn(Cc3ccc(OC)cc3)nn2)CCS(=O)(=O)N1Cc1ccc(C)cc1 (centres undefined),-1,.,-1,.,.,.,.,.,.
Cc1ccccc1Cn1cc(CN2[C@@H](Cc3ccccc3)COc3cc(Br)ccc3S2(=O)=O)nn1,-11,.,-4,.,.,.,.,.,.
NCCc1nnc(SCc2ccc(F)cc2)o1,-16,-1,-4,68*,10,-6,8,5,2
COc1ccc(CNC(=O)COc2cc3c(c4oc(=O)cc(C)c24)CCC(C)(C)O3)c(OC)c1,17,-3,0,.,8,-8,.,.,.
O=C(N/N=C/c1ccc(O)cc1)c1[nH]c2ccc(Br)cc2c1-c1ccccc1,-65,-1,0,63*,-1,2,63*,72*,17
CCCOc1nc2c(c(=O)n(C)c(=O)n2C)n1Cc1cccc2ccccc12,29,1,-2,57*,-17,-7,58*,40*,9
N#C/C(=C/c1ccncc1)c1nc2ccccc2c(=O)[nH]1,-11,2,-4,0,-1,-7,.,.,.
Clc1cccc(Nc2ncnc3ccc(Br)cc23)c1,25,-8,-4,62*,-18,-9,20,2,11
COc1ccc(C(=O)N/C(=C/c2ccccc2F)C(=O)NCCN2CCOCC2)cc1OC,-4,0,0,71*,-4,0,23,10,-4
O=C(COc1ccccc1)Nc1ccc(OC(F)(F)C(F)F)c(NC(=O)COc2ccccc2)c1,21,0,-1,61*,-7,-6,4,2,-57
CC#CC(=O)N[C@H]1CC[C@@]23CCCN2C(=O)CCC[C@H]3[C@H]1C,-5,.,.,.,.,.,.,.,.
O=C(O)[C@H]1CCC(=O)N1Cc1ccco1,-16,-1,-3,3,-2,-3,.,.,.
SMILES,COUP-TFII inh,GAA850 FXN act,SMARCA2 activ,Gli-Sufu antag,H9c2 protect,GalR3 antag,Gli antag conf,SufuKO cytotox,Wnt3a cs
Cc1c[nH]c2cccc(-c3ccc(Cl)cc3Cl)c12,-41,.,3,.,.,.,.,.,.
O=C(CCCc1ccccc1)NCCc1ccccc1,-23,3,1,-24,3,-1,.,.,.
CCOc1ccc(C2=Nn3c(nnc3-c3ccco3)SC2)cc1,1,3,-2,3,-1,2,.,.,.
Cc1nc2ncccn2c1-c1csc(Nc2ccc(N(C)C)cc2)n1,-83,2,2,62*,9,5,57*,45*,-90
c1ccc(-c2c[n+]3c(n2-c2ccccc2)CCC3)cc1,9,0,-7,60*,-11,-4,69*,19,17
Cc1noc(C)c1C(=O)OCC(=O)Nc1cccc(S(=O)(=O)N(C)C)c1,8,-1,-2,-20,-3,-4,.,.,.
COc1ccc(-c2n[nH]c(=S)n2-c2ccccc2C)cc1,-17,0,0,-6,0,-8,.,.,.
O=C(CCn1nc(-c2ccccc2)ccc1=O)N1CCN(c2ccccc2)CC1,-2,1,-2,-3,2,-8,.,.,.
Cc1onc(-c2c(F)cccc2Cl)c1C(=O)OCC(=O)Nc1cccc(S(=O)(=O)N(C)C)c1,21,-1,0,53,-4,2,12,6,-50
COC(=O)c1nn(-c2cccc(C(F)(F)F)c2)ccc1=O,4,0,2,-2,-3,-7,.,.,.
C=CCOc1nc2c(c(=O)n(C)c(=O)n2C)n1Cc1ccc(Cl)cc1,5,3,-2,72*,-14,-1,61*,27*,23
C[C@H](CO)N1C[C@H](C)[C@@H](CN(C)C(=O)Nc2ccccc2)Oc2ccc(NC(=O)Nc3ccc(C(F)(F)F)cc3)cc2C1=O,-4,1,-1,-5,-2,-4,.,.,.
CC1CCC2(CCC(=O)N2C[C@@H](O)c2ccccc2)CC1 (some centres undefined),-13,.,.,.,.,.,.,.,.
O=C(COCc1ccccc1)NC1CCCCN(Cc2ccc(Cl)cc2)C1=O (centres undefined),12,.,-2,.,.,.,.,.,.
Cc1sc2ncnc(N3CCC(C(=O)N(C)CC(=O)Nc4ccccc4Cl)CC3)c2c1C,35,0,-3,25,46,4,.,.,.

# Screens deposited in PubChem BioAssay by several laboratories.
